Data on 21 molecules can be found in PubChem BioAssay AID651658 (Broad Institute, 2012).

About 5,100 (1.5%) of roughly 340,000 compounds were called active.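 The calls were made as follows: active = mean Tm shift, scaled 0 neutral to 100 positive control, at about 1.3% or above, every replicate too (limit read from the data); inconclusive = no clear call, values can overlap the other calls; inactive = the rest.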 Only a selection was taken, and actives are over-represented in it overall.

This assay deals with Fibroblast growth factor 22 (Homo sapiens) (UniProt Q9HCT0). The experiment in a line: FGF22 ligand-induced thermal stabilization – biophysical, thermal shift, single point, FGF22 synaptogenesis inhibitor project, primary screen (AID 651658). The note with it: recombinant FGF22 thermal shift, SYPRO orange fluorescence; at 9.99 µM; hits give high values; percent of sucrose octasulfate shift, DMSO zero.
Sequence of Fibroblast growth factor 22 (Homo sapiens) (Q9HCT0 whole entry, looked up): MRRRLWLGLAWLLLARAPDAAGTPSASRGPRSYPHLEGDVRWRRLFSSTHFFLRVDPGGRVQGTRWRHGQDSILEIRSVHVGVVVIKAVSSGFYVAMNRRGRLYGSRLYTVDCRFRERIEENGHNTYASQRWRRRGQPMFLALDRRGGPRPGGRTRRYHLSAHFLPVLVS
Regarding `CCOc1ccc(/C=C(/NC(=O)c2ccccc2)C(=O)NCCC(=O)O)cc1`, the activity (Tm shift, normalised) was 43.7% (active).
As to `C[C@@H]1CCCCO[C@@H](CN(C)C(=O)NC2CCCCC2)[C@H](C)CN([C@H](C)CO)C(=O)c2cc(NS(=O)(=O)c3ccc(Cl)cc3)ccc2O1`, the activity (Tm shift, normalised) is 0.906% (inactive).
With `C[C@@H]1CN([C@H](C)CO)C(=O)c2cccc(NC(=O)c3nc4ccccc4s3)c2O[C@@H]1CN(C)C`, the activity (Tm shift, normalised) is 0.121% (inactive).
As to `COC(=O)C1=CN(c2c(C)cc(C)cc2C)C(N)=C(C#N)C1c1cccc(F)c1` (stereo unspecified), the activity (Tm shift, normalised) is -0.26% (inactive).
As to `CC(=O)N1[C@@H](CO)[C@@H](c2ccc(C3=CCCC3)cc2)C12CN(C(=O)C1CC1)C2`, the activity (Tm shift, normalised) was -0.078% (inactive).
For `CCCNC(=O)N1C[C@@H]2[C@H](c3ccccc31)[C@@H](CO)N2C(=O)NC(C)C` the value was -0.334% (inactive); for `COc1ccc2c3c(n(C)c2c1)[C@@H](CO)N(C(=O)c1cnccn1)CC31CCN(C(C)=O)CC1`, -0.238% (inactive).
On to `O=C(NN1C(=O)C2C3C=CC(O3)C2C1=O)c1ccncc1` (stereo unspecified), for which the activity (Tm shift, normalised) is 0.125% (inactive).
For `CC1CCN(S(=O)(=O)c2ccc3c(c2)n(C)c(=O)n3C)CC1` the value was 0.113% (inactive); for `O=C(CN1C(=O)S/C(=C\c2ccccc2Cl)C1=O)NC1C=CS(=O)(=O)C1` (stereo unspecified), 43.2% (active); for `CN1[C@H](C(=O)N2CCc3ccccc3C2)[C@@H](CO)[C@@H]2Cn3c(ccc(-c4cncnc4)c3=O)[C@@H]21`, 0.086% (inactive).
Consider `O=C(C[C@@H]1CC[C@@H](NC(=O)Nc2ccc(F)cc2)[C@@H](CO)O1)NCCN1CCCC1`, for which the activity (Tm shift, normalised) is -0.38% (inactive).
As for `COCC(=O)Nc1ccc2c(c1)C(=O)N(C)[C@@H]1CC[C@H](CC(=O)NCC3CC3)O[C@H]1CO2`, the figure is 0.038% (inactive); as for `CO[C@H]1CN(C)C(=O)c2cc(NC(=O)Nc3ccc4c(c3)OCO4)ccc2OC[C@@H](C)NC[C@@H]1C`, -0.132% (inactive).
For `O=C(Nc1nnc(-c2ccccc2F)s1)c1ccccc1F` the value was 2.31% (active); for `CCOC(=O)CNC(=O)/C(=C\c1ccc(F)cc1)NC(=O)c1ccccc1`, 0.033% (inactive).
For `Cn1c(=O)n(C)c2cc(S(=O)(=O)Nc3ccc(F)cc3)ccc21` the value was -0.198% (inactive).
Consider `CCC(=O)Nc1ccc(C(=O)N2CCN(C(=O)c3ccco3)CC2)cc1`, for which the activity (Tm shift, normalised) is 44.4% (active).
As for `CN1C(=O)c2cc(NC(=O)c3ccc(F)cc3)ccc2OC[C@H]2O[C@H](CC(=O)N3CCOCC3)CC[C@@H]21`, the figure is -0.26% (inactive); as for `O=C(CCSc1ccccc1)N1CCN(c2ccccc2F)CC1`, 0.121% (inactive); as for `O=C(Nc1ccc(C(F)(F)F)cc1)N[C@@H]1CC[C@H](CC(=O)N2CCCCC2)O[C@H]1CO`, -0.164% (inactive).
